From PubChem BioAssay (NCI)
Compounds without any hit were thinned out: in the full panel of roughly 83,000, 20% have a hit.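 Assay: single dose, 48 h. Readout: percent growth (0 = no net growth; negative = cell death). Active: <10.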 Activity calls are given as the source filed them.

Assays:
Assay in all cases: NCI-60 one-dose screen, 48 h (100 = growth as untreated, 0 = no growth, -100 = all killed)
Settings in all cases: 10 µM unless noted
SK-MEL-2 melanoma = test system: SK-MEL-2 melanoma
EKVX NSCLC = test system: EKVX NSCLC
SN12C renal = test system: SN12C renal
TK-10 renal = test system: TK-10 renal
ACHN renal = test system: ACHN renal
CAKI-1 renal = test system: CAKI-1 renal
A498 renal = test system: A498 renal
CCRF-CEM leukemia = test system: CCRF-CEM leukemia
MOLT-4 leukemia = test system: MOLT-4 leukemia
UO-31 renal = test system: UO-31 renal

Measured: growth

COC(=O)CNC(=O)[C@H](Cc1ccccc1)NCc1ccncc1
inactive: SK-MEL-2 melanoma 95.3% | EKVX NSCLC 99.5% | SN12C renal 99.3% | TK-10 renal 88.5% | ACHN renal 107% | CAKI-1 renal 99.1% | A498 renal 88.3% | CCRF-CEM leukemia 86% | MOLT-4 leukemia 105%

Cc1ccc(-c2cc(-c3ccc(Cl)cc3)nc(NC(=O)c3cccnc3)n2)cc1
inactive: SK-MEL-2 melanoma 109% | EKVX NSCLC 102% | SN12C renal 103% | TK-10 renal 115% | ACHN renal 103% | CAKI-1 renal 94.2% | A498 renal 111% | CCRF-CEM leukemia 106% | MOLT-4 leukemia 93.2%

COc1ccc(Cc2cc(-c3ccccc3)nn(Cc3ccccc3)c2=O)cc1OC
active: A498 renal -16.9% | MOLT-4 leukemia 9.1%
inactive: SK-MEL-2 melanoma 36.1% | EKVX NSCLC 14.4% | SN12C renal 20.2% | TK-10 renal 49.8% | ACHN renal 27.1% | CAKI-1 renal 46.3% | CCRF-CEM leukemia 43%

COc1ccc(-c2nc3c(c(-c4ccccc4)nn3-c3ccccc3)c(-c3ccc(N4CCOCC4)cc3)c2C#N)cc1
inactive: SK-MEL-2 melanoma 106% | EKVX NSCLC 100% | SN12C renal 97.9% | TK-10 renal 110% | ACHN renal 104% | CAKI-1 renal 93.7% | A498 renal 98.2% | CCRF-CEM leukemia 99.6% | MOLT-4 leukemia 94.4%

Brc1ccc(-n2cc(-c3nn[nH]n3)c(-c3cccs3)n2)cc1
inactive: SK-MEL-2 melanoma 101% | EKVX NSCLC 90.5% | SN12C renal 88.9% | TK-10 renal 104% | ACHN renal 89.4% | CAKI-1 renal 91.1% | A498 renal 81.5% | CCRF-CEM leukemia 103% | MOLT-4 leukemia 101%

CC1=Nc2cnc(Nc3ccc(OCCN4CCCC4)cc3)nc2Nc2ccccc21
inactive: SK-MEL-2 melanoma 55.9% | EKVX NSCLC 75.1% | SN12C renal 61.1% | TK-10 renal 63.6% | ACHN renal 28.7% | CAKI-1 renal 20.9% | CCRF-CEM leukemia 86.3% | MOLT-4 leukemia 34.5%
active: A498 renal -7.76%

CCOC(=O)C(=Cc1cccc(Br)c1)C(=O)OCC
inactive: SK-MEL-2 melanoma 31.7% | EKVX NSCLC 61.1% | SN12C renal 34.8% | TK-10 renal 58.5% | ACHN renal 27.7% | CAKI-1 renal 59.4% | A498 renal 95.1% | CCRF-CEM leukemia 11.7% | MOLT-4 leukemia 16.6%

O=c1oc2ccccc2cc1C1=NN=C(SCc2ccccc2)SC1
inactive: SK-MEL-2 melanoma 116% | EKVX NSCLC 101% | SN12C renal 103% | UO-31 renal 73.7% | TK-10 renal 108% | ACHN renal 96.9% | CAKI-1 renal 87.4% | A498 renal 119% | CCRF-CEM leukemia 95.3% | MOLT-4 leukemia 97%

COc1ccc(-c2ccc3cnc4sc(-c5ccc(OC)cc5)nc4c3n2)cc1
inactive: SK-MEL-2 melanoma 96.2% | EKVX NSCLC 68.6% | SN12C renal 103% | TK-10 renal 142% | ACHN renal 89.8% | CAKI-1 renal 96% | A498 renal 63.4% | CCRF-CEM leukemia 102% | MOLT-4 leukemia 85.9%

COC(=O)c1cc(-c2ccccc2)[nH]c1N/N=C/c1c(Cl)cccc1Cl
inactive: SN12C renal 35.2% | TK-10 renal 26.4% | ACHN renal 44%
active: SK-MEL-2 melanoma -4.44% | EKVX NSCLC -1.92% | CAKI-1 renal 5.94% | A498 renal -45.8% | CCRF-CEM leukemia -8.44% | MOLT-4 leukemia -9.43%

O=C(Nc1ncc(Cc2ccc(Cl)c(C(F)(F)F)c2)s1)c1ccc2nnsc2c1
inactive: SK-MEL-2 melanoma 47.5% | EKVX NSCLC 39.4% | SN12C renal 58.2% | TK-10 renal 48.3% | ACHN renal 43.7% | CAKI-1 renal 28.1% | A498 renal 82% | CCRF-CEM leukemia 45.5% | MOLT-4 leukemia 30.9%

Cc1nc2c(=O)[nH]c(SCC(=O)Nc3cccc(F)c3)nc2[nH]c1=O
inactive: SK-MEL-2 melanoma 103% | EKVX NSCLC 104% | SN12C renal 100% | UO-31 renal 84% | TK-10 renal 105% | ACHN renal 105% | CAKI-1 renal 89.3% | A498 renal 111% | CCRF-CEM leukemia 90.8% | MOLT-4 leukemia 100%

CN1C(=O)/C(=C/c2cn(-c3ccccc3)nc2-c2ccccc2)SC1=S
inactive: SK-MEL-2 melanoma 107% | EKVX NSCLC 102% | SN12C renal 100% | TK-10 renal 112% | ACHN renal 100% | CAKI-1 renal 89.1% | A498 renal 79.2% | CCRF-CEM leukemia 107% | MOLT-4 leukemia 114%

O=C(CCCCCCN1CC(=O)N2[C@H](c3cc(Br)cs3)c3[nH]c4ccccc4c3C[C@H]2C1=O)NO
active: MOLT-4 leukemia 9.39%
inactive: SK-MEL-2 melanoma 50% | EKVX NSCLC 75.4% | SN12C renal 53.7% | TK-10 renal 32% | ACHN renal 47.8% | CAKI-1 renal 43.7% | A498 renal 58.6% | CCRF-CEM leukemia 23.9%

CCn1c(=S)sc2c(Nc3ccc(F)cc3)nc(-c3cccnc3)nc21
inactive: SK-MEL-2 melanoma 63.1% | EKVX NSCLC 80.5% | SN12C renal 84.1% | TK-10 renal 58.2% | ACHN renal 40.7% | CAKI-1 renal 55.1% | A498 renal 93.7% | CCRF-CEM leukemia 102% | MOLT-4 leukemia 93.7%
